Screens deposited in PubChem by National Center for Advancing Translational Sciences (NCATS).
D1 PAM = potentiators of human D1 dopamine receptor; AID 504651; HEK293 TREx D1 cells, calcium flux, dopamine EC20 potentiation; potentiation, % at 10 µM; 360,000 tested, 0.036% active; P21728; in the data active means potentiation above about 30%; further: 0% is about no effect
Target sequence (P21728 whole entry, looked up): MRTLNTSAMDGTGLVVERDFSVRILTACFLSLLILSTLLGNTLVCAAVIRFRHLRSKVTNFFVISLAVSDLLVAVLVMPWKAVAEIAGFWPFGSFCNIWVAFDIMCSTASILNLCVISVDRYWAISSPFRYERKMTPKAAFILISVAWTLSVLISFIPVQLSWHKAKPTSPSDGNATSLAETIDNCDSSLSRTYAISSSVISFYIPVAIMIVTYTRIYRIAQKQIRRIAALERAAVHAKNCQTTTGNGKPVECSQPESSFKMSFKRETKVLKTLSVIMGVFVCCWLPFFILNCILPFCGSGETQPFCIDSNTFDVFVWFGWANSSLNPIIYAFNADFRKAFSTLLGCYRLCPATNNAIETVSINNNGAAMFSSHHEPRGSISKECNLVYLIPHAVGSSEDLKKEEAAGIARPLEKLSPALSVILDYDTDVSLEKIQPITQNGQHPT
D1 antag = human D1 dopamine receptor antagonism | P21728 | HEK293 TREx D1 cells, calcium flux, dopamine EC80; hits give low values | activity change, negative = inhibition, % at 10 µM | 360,000 tested, 3.2% active | AID 504652; in the data active means activity change below about -30%; further: on the % scale 0 is the no-effect control and ±100 the full control effect
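Cells carrying a force-coupled, tetracycline-inducible human D1 receptor report calcium flux. Each well gets a 10 s baseline, compound with 180 s monitoring, then an EC80 dopamine stimulus with a second 180 s kinetic read.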
DRD3 agonist = D3 dopamine receptor (human) agonism; P35462; D3R DiscoveRx beta-arrestin cells, luminescence, 90 min; max activation, %; 410,000 tested, 0.58% active; AID 652048; in the data active means max activation above about 30%; further: 0% is about no effect
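Agonist mode: compounds and dopamine controls were applied to plated cells for 90 min at 37 degrees C after an overnight attachment at 1500 cells/well. Luminescent read-out followed 30 - 60 minutes at room temperature with DiscoveRx detection reagent.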
D1 ag = activates the human D1 dopamine receptor; HEK293 T-REx D1 cells, calcium flux, agonist mode; 360,000 tested, 1% active; activation, % at 2 µM; P21728; in the data active means activation above about 30%; further: 0% is about no effect
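Tetracycline-induced HEK293 TREx D1 cells, force-coupled to calcium signalling, were dye-loaded with a no-wash calcium kit. Compound was pin-added after a 10 s baseline. Fluorescence was read kinetically at 1 cycle/s for 180 s, with calcium rises flagged as agonism.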
DRD3 antagonist = antagonists of human D3 dopamine receptor. 360,000 tested, 2.5% active. D3R cells, DiscoveRx beta-arrestin luminescence, antagonist mode; hits give low values. P35462. max response, negative = inhibition, %. AID 652054; in the data active means max response below about -50%; inconclusive means no clear call, values can overlap the other calls; further: on the % scale 0 is the no-effect control and ±100 the full control effect
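Cells plated overnight at 1500 cells/well, then exposed to library compounds with dopamine controls for 90 minutes at 37 degrees C. DiscoveRx reagent added for 30–60 minutes at room temperature; luminescence read, quantitative HTS format.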
An asterisk follows results filed as active; ? = inconclusive; nt = not tested or not shown; ! = a repeat was not active. Rows were chosen to be rich in hits. Some 6% of all compounds tested hit in one or more screens of this group.

SMILES | D1 PAM | D1 antag | DRD3 agonist | D1 ag | DRD3 antagonist
COc1cc(C(=O)NC2CC3CCCC(C2)N3Cc2ccccc2)cc(OC)c1OC (stereo not given) | -4.6 | 0.0 | -18.9 | 4.0 | -94.7*
CSCCC(NC(=O)c1ccccc1Br)C(=O)NNC(=O)C1COc2ccccc2O1 (stereo not given) | nt | nt | -5.3 | nt | 4.4
COc1ccc(CN2CCN(C(=O)c3c(-c4ccccc4)noc3C)CC2)cc1F | -0.1 | -2.0 | 0.4 | 2.8 | 4.8
CSc1nnc2c3ccccc3n(Cc3ccccc3)c2n1 | -6.4 | -56.5* | -5.9 | 1.3 | -18.7
CCN1CCN(C(=O)c2ccc3c(c2)N(Cc2cccc(Cl)c2)C(=O)c2ccccc2S3=O)CC1 (stereo not given) | -5.3 | -6.6 | -22.6 | 4.2 | nt
CCN1CCCC1CN(Cc1cc2ccc(C)cc2[nH]c1=O)C(=S)Nc1ccccc1C(=O)OC (stereo not given) | -1.1 | -0.5 | -11.2 | 4.4 | -64.8*
Cc1ccc2nc(SCC(=O)Nc3ccc(C(N)=O)cc3)[nH]c2c1 | 1.6 | 3.8 | -7.3 | 1.4 | -21.1
Cc1ccccc1Cc1ccc(Cl)nn1 | -4.6 | -43.7* | -1.1 | 0.9 | -7.3
O=C(CCc1nc(-c2ccccc2F)no1)NCc1ccco1 | 0.1 | 9.8 | 1.0 | 1.3 | -87.9*
CC(C)CNc1nc(Oc2ccc(=O)n(-c3ccccc3)n2)nc(N2CCOCC2)n1 | -3.9 | -22.9 | 1.3 | 0.9 | 20.4
CCc1nc2ccccc2c(C(=O)O)c1C | -3.1 | 2.5 | -3.1 | 2.2 | 27.1
COc1ccc(C(=O)/C(C#N)=N/Nc2ccc([N+](=O)[O-])cc2)cc1 | -3.6 | -38.8* | -10.6 | 25.7 | ?
CC(=O)c1ccc(S(=O)(=O)N2CCC(NC(=O)Nc3cccc(F)c3)CC2)cc1 | -0.3 | -34.3* | -7.9 | -0.1 | -17.9
Cc1cc(CNCc2cn(C)nc2-c2ccc(Oc3ccccc3)cc2)on1 | -1.9 | 2.0 | -3.9 | 0.5 | 3.5
Cc1ccc(-c2nc(C)c(CCNS(=O)(=O)c3ccccc3F)s2)cc1 | -4.0 | 3.6 | -0.7 | 8.4 | nt
O=C(Nc1ccnn1C1CCN(Cc2cc3ccccc3[nH]2)CC1)C1CCOC1 (stereo not given) | -8.8 | -31.7* | nt | 10.4 | nt
CCc1nc(SCC(=O)Nc2cc(OC)ccc2OC)c2c(C)c(C)sc2n1 | -2.9 | -3.2 | 13.0 | 6.0 | 3.9
COC(=O)C1=C(C)N(Cc2ccccc2)C(=O)N[C@H]1c1cccc(C(F)(F)F)c1 | -3.9 | -0.9 | -9.6 | 7.9 | 0.9
O=C1CCCc2nc(N3CCCCC3)sc21 | 3.8 | -20.4 | 8.2 | 1.1 | -58.7*
O=C(NCc1ccccc1)Nc1cccn(Cc2ccccc2Cl)c1=O | 0.9 | -12.0 | 1.7 | 1.4 | 17.6
Cc1ccc[n+](CC(=O)Nc2c(Cl)cc(Cl)cc2Cl)c1 | -3.2 | 19.5 | -2.9 | 0.7 | -17.0
c1ccc(OCCN2CCN(C(c3ccccc3)c3ccccc3)CC2)cc1 | -1.0 | 15.4 | -14.0 | 7.1 | -89.5*
O=C(CCC(=O)N1Cc2ccccc2Oc2ncccc21)Nc1ccc(Cl)cc1 | -3.7 | -3.8 | -10.5 | 6.3 | nt
C=Cc1c(C)c2cc3[nH]c(cc4nc(cc5nc(cc1[nH]2)C(C)=C5CCC(=O)O)C(CCC(=O)O)=C4C)c(C)c3C=C | -7.0 | 17.7 | 36.1*! | -1.2 | 4.5
N#C/C(=C(/O)COc1ccccc1)c1nc2ccccc2s1 | -2.2 | -42.4* | -0.7 | 20.8 | 6.0
SMILES | D1 PAM | D1 antag | DRD3 agonist | D1 ag | DRD3 antagonist
O=C(N/N=C/c1ccccn1)c1cc(-c2ccc(Br)cc2)nc2ccccc12 | -4.0 | -4.7 | -52.5 | 1.0 | -94.7*
CC(=O)Nc1cccc(-c2ccnc3c2CC(C(=O)NCc2cccs2)O3)c1 (stereo not given) | nt | nt | -12.2 | nt | -77.5*
NC(=O)CC[C@@H]1NC(=O)[C@@H]2CCCN2C(=O)c2cc([N+](=O)[O-])cc(I)c2NCCC[C@@H](C(N)=O)NC1=O | -5.2 | 4.0 | 43.9* | -1.6 | 2.5
O=C(N/N=C/c1ccco1)c1cc(-c2ccc(Br)s2)[nH]n1 | -7.3 | -1.1 | -4.7 | 0.7 | 0.4
NS(=O)(=O)c1ccc(CCNC(=O)NC23CC4CC(CC(C4)C2)C3)cc1 | -5.2 | nt | 4.6 | 0.7 | 6.7
COc1ccc(C2C(C(=O)N3CCN(c4ccccc4F)CC3)c3ccccc3C(=O)N2C)cc1 (stereo not given) | -4.2 | -82.5* | 2.2 | -0.2 | 13.5
O=C(NNc1c2ccccc2nc2ccccc12)c1cccc(O)c1 | -4.2 | 2.9 | -3.6 | 0.9 | -29.3
